TIM10 inh – inhibits growth of TIM10 yeast strain; inhibition, % at 10 µM; actives 1.4% (n = 330,000); S. cerevisiae TIM10 strain growth, BacTiter-Glo luminescence, 24 h;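 active means inhibition of 40% or more at the single tested concentration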;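 further: wild-type TIM10 isogenic control strain grown at permissive 25 °C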
tim23-1 inh – tim23-1 yeast growth inhibition; actives 1.3% (n = 330,000); inhibition, % at 20 µM; S. cerevisiae tim23-1 growth, BacTiter-Glo luminescence, 24 h;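 active means growth inhibition of the mutant yeast at or above 50%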;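 further: temperature-sensitive mutant grown at 25 °C; plate controls were DMSO-treated mutant yeast for no effect and medium wells lacking yeast for full effect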
SKKanGAS inh – blocks kanamycin growth of S. pyogenes SKKanGAS strain | actives 1.3% (n = 300,000) | inhibition, % at 7.5 µM | BacTiter-Glo, 6 h;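 active means mean replicate score, as percent of positive control median, at least 50; inconclusive means mean below 50 but one replicate at or above 50; inactive means mean and every replicate below 50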;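 further: strain carries kanamycin resistance gene driven by streptokinase promoter and grows in 40 µg/ml kanamycin; loss of luminescence reflects streptokinase promoter inhibition or plain growth inhibition; 0% = median of DMSO wells and 100% = positive control at its reference dose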
NLRP3 yeast inh – NALP3 inhibition in yeast | Yeast reconstituted NLRP3/ASC/caspase-1, beta-gal luminescence, 24 h | actives 0.39% (n = 330,000) | inhibition, % at 10 µM;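 active means inhibition of 50% or more; inactive means inhibition below 50%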;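 further: plate controls were induced DMSO wells for no effect and uninduced yeast grown without galactose for full effect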
PfHsp90 set2 – reduces growth (ATP signal) of yeast expressing P. falciparum Hsp90; S. cerevisiae expressing PfHsp90, BacTiter-Glo ATP, 48 h; yeast lacking PDR1 and PDR3 efflux regulators; inhibition, % at 9.4 µM; actives 0.32% (n = 310,000);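 active means every replicate shows inhibition above about 80%, whatever the replicate mean, limit read from the data; inconclusive means mean inhibition reaches the set limit but some replicate falls short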;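 further: 0% = DMSO neutral controls and 100% = 20 µM radicicol positive controls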
tim10-1 inh – inhibits growth of tim10-1 mutant yeast; actives 2.2% (n = 330,000); S. cerevisiae tim10-1 ts strain growth, BacTiter-Glo, 24 h; inhibition, % at 20 µM;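 active means inhibition of at least 40%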;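 further: mutant grown at 25 °C; 0% = DMSO wells with yeast and 100% = wells holding no yeast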
An asterisk follows results filed as active; ? = inconclusive; . = not tested or not shown; + = active, no number. Shown are actives, neighbours in structure and some others; about 4.6% of the full set was active somewhere.

SMILES | TIM10 inh | tim23-1 inh | SKKanGAS inh | NLRP3 yeast inh | PfHsp90 set2 | tim10-1 inh
CC(=O)N1CCc2cc(S(=O)(=O)N3CCc4ccccc43)ccc21 | 8 | 14 | 52* | 14 | -7 | 23
CNC[C@@H](Cc1ccccc1)NC[C@@H](CC1CCCCC1)NCCCc1ccccc1 | -3 | -36 | 64* | 39 | -1 | -30
NC(=O)NOCc1ccccc1 | -11 | -3 | -3 | 12 | 7 | -6
CCC(CO)Nc1ncnc2c1cnn2-c1ccc(Cl)cc1 (configuration not stated) | -12 | 13 | -6 | 16 | 13 | 19
CC(Nc1nc(-c2ccccc2O)nc2ccccc12)c1ccccc1 (configuration not stated) | 21 | 44 | 58* | 7 | -6 | 28
COc1ccc(NC(=O)N(C)C[C@H]2Oc3ccc(NS(=O)(=O)c4cccs4)cc3C(=O)N([C@@H](C)CO)C[C@@H]2C)cc1 | -3 | 9 | . | 7 | -22 | -4
CC1CCN(S(=O)(=O)c2ccc(S(=O)(=O)N3CCCC3)cc2)CC1 | 2 | -7 | 0 | 16 | 9 | 7
CCCOc1cccc(-c2cc(C(=O)N/N=C/c3ccccn3)c3ccccc3n2)c1 | 27 | 41 | 92* | 15 | -10 | 19
C=CC[n+]1c(/C=C2\C=Cc3cc(C)ccc3N2CC)ccc2ccccc21 | -1 | 47 | 29 | 13 | 13 | 18
CC1C(c2ccc3c(c2)OCO3)c2cc3c(cc2OC1N1CCOCC1)OCO3 (configuration not stated) | . | . | . | . | 15 | .
Cc1nc(N2CCC(C)CC2)c2c(C)c(C(=O)Nc3ccc(C)c(F)c3)sc2n1 | -7 | 6 | 47 | 20 | -18 | 4
Cc1nc2ccccc2c(=O)n1/N=C/c1ccccn1 | -1 | 10 | 2 | 8 | 15 | 11
Cc1ccc(C(=O)CC(=O)COc2ccc(Cl)cc2)cc1 | -8 | 13 | 64* | 14 | -11 | 20
O=C(OCC(=O)N1CCN(C(=O)c2ccco2)CC1)c1cc(-c2cccc(Br)c2)nc2ccccc12 | 29 | 37 | 53* | 30 | 100* | 17
O=C(NNC(=O)c1cccnc1SCc1cccc([N+](=O)[O-])c1)c1ccccn1 | 22 | 41 | 75* | -4 | -8 | 24
O=[N+]([O-])c1cc2no[n+]([O-])c2cc1N1CCCCC1 | . | . | . | . | 105* | .
COc1ccc(-c2cc(C3CCN(c4ccc(C(C)=O)cc4[N+](=O)[O-])CC3)[nH]n2)cc1 | 29 | 21 | 83* | 27 | -180 | 35
Cc1ccccc1C1CC(=O)c2ccccc2C1C (configuration not stated) | . | . | . | . | 22 | .
Oc1c(Cl)cc(Cl)cc1C(C#Cc1ccccc1)N1CCOCC1 (configuration not stated) | 18 | 32 | 90* | -14 | -14 | 34
CC1CCN(c2ccc(NC(=O)c3ccc(Br)o3)cc2)CC1 | 13 | 21 | 19 | 23 | 12 | 18
CC(=O)c1c(O)cc(O)cc1CC(=O)O | -7 | 8 | 2 | -2 | 4 | -4
O=[N+]([O-])c1ccc(Cl)c(S(=O)(=O)NCCc2ccccn2)c1 | 1 | 7 | . | 16 | -9 | -2
O=C(NCc1n[nH]c(=S)n1-c1ccc(Br)cc1)c1ccc(S(=O)(=O)N2CCCCC2)cc1 | 1 | 5 | 3 | 19 | -17 | -16
CCN(CC)C(=O)COc1ccc(C=O)cc1OC | 3 | 5 | -2 | 0 | -8 | 18
CC(=O)Nc1cccc(NC(=O)Cc2cccs2)c1 | -7 | 7 | 2 | 9 | -9 | 12
SMILES | TIM10 inh | tim23-1 inh | SKKanGAS inh | NLRP3 yeast inh | PfHsp90 set2 | tim10-1 inh
COc1ccc(C2=CC3=C(Br)C(=O)C(C)(O)C(=O)C3=CO2)cc1 (configuration not stated) | 16 | 34 | 2 | 8 | 107* | 24
CCN1/C(=C/c2ccc3cc(C)cc(C)c3[n+]2CC)Sc2cc(C)ccc21 | . | . | . | . | 102* | .
CCC(NC(=S)NC1CCCCC1)c1ccc(C(C)C)cc1 (configuration not stated) | 5 | 28 | 65* | 20 | . | 3
O=C(NC(=S)N1CCN(c2ccc(F)cc2)CC1)C12CC3CC(CC(C3)C1)C2 | -8 | -5 | 51* | 20 | -11 | 13
Nc1[nH]n2c(=O)c3c(nc2c1N=Nc1ccc(Cl)cc1)CCCC3 | 6 | 20 | 83* | 36 | -31 | 17
COc1ccc(CNC(=S)Nc2cccc(F)c2)cc1 | 9 | 32 | 3 | 19 | -9 | 14
COc1ccc(/C=C/C(=O)NC(=S)NNC(=O)c2cnccn2)cc1 | -17 | 43 | 80* | 1 | 97* | 2
O=C1Nc2ccc(Br)cc2/C1=N\N=C\C1=C(N2CCOCC2)C(=C/c2ccccc2)/CC1 | . | . | . | . | 22 | .
CC(=O)Nc1cccc(NC(=O)CSc2nc3c(c(=O)n(C)c(=O)n3C)n2C)c1 | -11 | 1 | -2 | 3 | 2 | -6
COc1ccc(N2C(N)=NC(N)=NC2(C)C)cc1 | . | . | 73* | . | . | .
COc1ccc(NC(=O)c2nc[nH]c2C(=O)NCCCCCNC(=O)OC(C)(C)C)cc1 | 7 | -2 | . | 28 | . | -24
CCC(=O)Nc1ccc(Nc2nc(C)c([N+](=O)[O-])c(Nc3ccc(NC(=O)CC)cc3)n2)cc1 | -4 | 23 | 66* | -1 | -99 | 25
CC(=O)N1CCN(C(=S)c2ccc(N(C)C)cc2)CC1 | 10 | 9 | -1 | 1 | 6 | 17
COc1cc([N+](=O)[O-])cc(/C=N/NC(=O)C(O)(c2ccccc2)c2ccccc2)c1O | -3 | 36 | 98* | 24 | -23 | 11
Cc1ccc(C)c(N=Nc2ccc(O)c3ncccc23)c1 | 7 | 0 | 92* | 17 | 2 | 33
CCn1c(C(=O)O)c(CC(=O)Nc2cccc(C(F)(F)F)c2)c2ccccc21 | 8 | 9 | 14 | 16 | -1 | -3
Cn1nc(-c2ccccn2)nc2c(=O)n(C)c(=O)nc1-2 | -8 | 13 | 52* | -11 | -14 | 16
O=C(COC(=O)c1ccco1)NCc1ccc(F)cc1 | 0 | 12 | -11 | 10 | -21 | 4
O=C(NC1C2CC3CC(C2)CC1C3)C1CC1 (configuration not stated) | 6 | 6 | 2 | 37 | -44 | 3
O=S(=O)(Nc1cc(Sc2cccc3cccnc23)c(O)c2ccccc12)c1ccccc1 | . | . | 91* | . | . | .
CCOC(=O)c1cc([N+](=O)[O-])cc([N+](=O)[O-])c1Sc1ncnc2nc[nH]c12 | . | . | . | . | 107* | .
C=C(C)CNC(=S)NNC(=O)CCn1c2ccc(Cl)cc2c2cc(Cl)ccc21 | 23 | 9 | 74* | 21 | -9 | 22

From PubChem
